# From the supplement of paper PMC7411640
# Where a name gives a salt, the structure may show the parent alone.
# Test system: MDA-MB-468
# Assay: phospho-S6 immunofluorescence (DAPI-normalised), per-plate z-score; higher = higher phospho-S6 signal (less pathway suppression)
# Conditions: 24 h
# Procedure: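 GPCR-targeted compound library (MedChemExpress HY-L006) tested on MDA-MB-468 PTEN-null TNBC cells in 384-well plates at 0.1, 1 or 10 uM, combined with vehicle, GDC0941 450 nM or lapatinib 1 uM, for 24 h. Phospho-S6 (S240/244) immunofluorescence normalised to DAPI and expressed as a per-plate z-score; values are the mean of biological triplicates.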
Compound,phospho-S6 immunofluorescence (z-score) (co-treatment: GDC0941 450 nM),phospho-S6 immunofluorescence (z-score) (co-treatment: lapatinib 1 uM),phospho-S6 immunofluorescence (z-score) (co-treatment: vehicle)
CN1C(=O)COc2c(C(=O)NC3CN4CCC3CC4)cc(Cl)cc21 (configuration not stated) [Azasetron (hydrochloride)] (compound 10 µM),0.53,0.2,1.23
CSCC[C@H](NC(=O)[C@H](Cc1ccccc1)NC(=O)CNC(=O)CNC(=O)[C@@H](N)Cc1ccc(O)cc1)C(=O)O (compound 10 µM),-0.41,-0.12,-0.05
CCC1(c2cccc(O)c2)CCCCN(C)C1 (configuration not stated) [Meptazinol (hydrochloride)] (compound 10 µM),0.48,0.25,0.11
CN1CCC2=C(C1)c1ccccc1Cc1ccccc12 [Setiptiline (maleate)] (compound 10 µM),-0.68,-1.28,-1.11
